Results reported in PubChem BioAssay AID463173 (ICCB-Longwood Screening Facility, Harvard Medical School, 2010).
Among all 52,000 compounds or so, about 1,700 (3.3%) were called active. Rule as the data show it: active = survival mostly below about 52% (no sharp cut-off); inactive = mostly above about 56%. This excerpt belongs to a sample that is enriched for actives.

system: Wild type; experiment: S. aureus survival, RN4220 and DeltatarO strains – OD600, teichoic acid synthesis inhibitors, primary screen (AID 463173); details: S. aureus RN4220 wild type/DeltatarO growth, OD600, 18 h, hits give low values, screened at 18.75 µg/mL (by protocol)

Structure (SMILES)	survival
CCC(=O)N1CCc2cc(Br)cc(S(=O)(=O)CCC(=O)NCCc3cccc(C)c3)c21	45% (inactive)
COc1ccccc1NC(=O)C1=C(C)Nc2ncnn2C1c1cccn1C (stereo not drawn)	0% (active)
COc1ccc(NC(=O)c2c(NC(=O)c3ccc(Br)cc3)sc3c2CCCC3)cc1	157% (inactive)
CCCn1c(NCc2ccccc2C)nc2ccccc21	95% (inactive)
Cc1nn(C(=O)c2ccccc2F)c(C)c1S(=O)(=O)N1CCOCC1	66% (inactive)
CCOC(=O)c1cnc(N2CCN(c3ccc(C)cc3C)CC2)c2ccccc12	112% (inactive)
CCCN(CCC)CC(O)Cn1cc(/C=C/C(=O)c2ccc(Br)cc2)c2ccccc21 (stereo not drawn)	85% (inactive)
COCCCn1c(SCC(=O)NCc2ccccc2)nc2c(sc3ccccc32)c1=O	72% (inactive)
COc1ccc(C(=O)Nc2nc3c(s2)Cc2cc(OC)ccc2-3)cc1	72% (inactive)
Cc1nc(SCC(=O)OC(C)(C)C)c2c3c(sc2n1)CCCC3	15% (active)
CC(=O)Nc1ccc(S(=O)(=O)N2CCN(Cc3ccccc3Cl)CC2)cc1	117% (inactive)
O=C(NC1CCCCC1)c1cc(Nc2cccc(C(F)(F)F)c2)nc2ccccc12	72% (inactive)
Cc1nc2nc[nH]n2c(=O)c1NS(=O)(=O)c1ccc(Br)cc1	84% (inactive)
Cc1cccc(Nc2nc(-c3ccccc3)c3cc(C)ccc3n2)c1	11% (active)
COc1ccc(-n2c(-c3ccc(F)cc3)cn3c4c(=O)n(C)c(=O)n(C)c4nc23)cc1	63% (inactive)
Cc1cccn2c(=O)cc(COc3ccc(NC(=O)c4cccc(F)c4)cc3)nc12	-1% (active)
Cc1ccc(NC(=O)CCc2nnc3n(C)c(=O)c4sccc4n23)cc1C	72% (inactive)
Cn1cc(S(=O)(=O)c2cccc(Cl)c2)c(=O)c2cc(F)c(N3CCN(c4ccc(F)cc4)CC3)cc21	81% (inactive)
CC(=O)Nc1cccc(NC(=O)Cn2c(-c3cccnc3)ccc(C#N)c2=O)c1	89% (inactive)
CCS(=O)(=O)N1CCc2cc(C(=O)Nc3ccc(OC)cc3OC)ccc21	88% (inactive)
COc1cccc(-c2nc(CS(=O)CC(=O)N3CCN(c4cccc(C(F)(F)F)c4)CC3)c(C)o2)c1 (stereo not drawn)	-2% (active)
O=C(NCc1ccc(F)cc1Cl)c1ccc(CSCc2ccccc2Cl)o1	53% (inactive)
CCOc1ccc(C(=O)Nc2ccccc2C(=O)OCc2cc(=O)n3nc(C4CC4)sc3n2)cc1	78% (inactive)

Structure (SMILES)	survival
COc1ccc(N2CC(NC(=O)c3ccc(S(=O)(=O)N4CCCC4)cc3)CC2=O)cc1 (stereo not drawn)	118% (inactive)
COc1ccccc1C(=O)Nc1c(C(=O)N2CCN(c3ccc(F)cc3)CC2)oc2ccccc12	-2% (active)
CCOC(=O)Cn1c(=O)n(CC2CCCO2)c2nc(-c3ccc(C)cc3)nc(C(N)=O)c21 (stereo not drawn)	63% (inactive)
CCOc1ccc(-c2c(C)nn3c(C)c(C(=O)NCc4ccc(Cl)cc4)cnc23)cc1OCC	123% (inactive)
CC(=O)N1CCc2c(sc3c2c(=O)n(-c2ccccc2)c(=O)n3CC(=O)Nc2cccc(C)c2)C1	91% (inactive)
CCOC(=O)CSc1nc2sc3c(c2c(=O)n1-c1ccccc1)CCC(C(C)(C)C)C3 (stereo not drawn)	70% (inactive)
COCCCN1C(=O)c2[nH]nc(-c3cc(C)ccc3O)c2C1c1ccc(F)cc1 (stereo not drawn)	92% (inactive)
CCOC(=O)C1CCN(C(=O)c2ccc(C)cc2)CC1	93% (inactive)
CCc1ccc(Sc2cc(C(=O)NCCCN3CCCC(C)C3)c3ccccc3n2)cc1 (stereo not drawn)	71% (inactive)
Cc1ccc(C)c(N2CCN(c3nc4ccc(C)cc4nc3-n3nc(C)cc3C)CC2)c1	86% (inactive)
COc1ccc2c(c1)c1c(c(=O)n(CCc3ccccc3)c(=O)n1Cc1cccc(F)c1)n2C	63% (inactive)
O=C(Cn1ncn2nc(-c3cccs3)cc2c1=O)NCc1ccccc1Cl	94% (inactive)
Cc1ccc2oc(-c3cc(NC(=O)Cc4ccccc4)ccc3Cl)nc2c1	70% (inactive)
Cc1ccc(CNC(=O)c2ccc(Cn3c(SCc4ccc(F)cc4)nc4cccnc43)cc2)o1	84% (inactive)
CCOC(=O)c1c(-c2ccc(C)cc2)csc1NC(=O)c1nc(SCC)ncc1Cl	78% (inactive)
CC(C)c1ccc(Nc2c(-c3ccco3)nc3ccccn23)cc1	33% (inactive)
Cc1ccc(Cl)cc1N1CCN(CCNC(=O)Nc2ccccc2Cl)CC1	98% (inactive)
O=C(NC1CCCC1)c1c[nH]c2ccc(S(=O)(=O)Nc3cccc(C(F)(F)F)c3)cc2c1=O	11% (active)
COc1ccccc1CNC(=O)CCc1c(C)c2cc3c(C)c(C)oc3cc2oc1=O	114% (inactive)
CCCNC(=O)CCCN1C(=O)CCn2nc(-c3cccn3C)cc21	71% (inactive)
CCCCn1nc(NC(=O)c2cccc(Cl)c2)c2cc3ccccc3nc21	86% (inactive)
Cc1nn(-c2ccccc2)c2sc(C(=O)Nc3cccc(Cl)c3)cc12	5% (active)
CCSc1nc2ccccc2c(OCc2cc(C(=O)OC)ccc2OC)c1C(=O)OC	-15% (active)

Structure (SMILES)	survival
Cc1ccccc1CN1C(=O)C(O)(c2c[nH]c3ccccc23)c2cc(Cl)ccc21 (stereo not drawn)	-11% (active)
Cc1ccccc1C(=O)NCC(c1ccc(N(C)C)cc1)N1CCCC1 (stereo not drawn)	66% (inactive)
CCc1ccc(S(=O)(=O)NCc2cccn2Cc2cccc(C)c2)cc1	71% (inactive)
Cc1cc(C)cc(NC(=O)COc2cccc3c(=O)n(C)ccc23)c1	72% (inactive)
Cc1ccc(S(=O)(=O)c2c(O)cc(C)c(NS(=O)(=O)c3ccc(Cl)cc3)c2C)cc1	105% (inactive)
CCOC(=O)c1cnc2c(Cl)c(Cl)ccc2c1Nc1ccc(N(C)C)cc1	80% (inactive)
CCOc1ccc(CCNC(=O)c2cn(-c3cccc(OC)c3)c(=O)c3ccccc23)cc1	87% (inactive)
Cc1ccc(NC(=O)c2cc(S(=O)(=O)N3CCC4(CC3)OCCO4)ccc2F)cc1Cl	87% (inactive)
Cc1ccc2oc(-c3ccc(NC(=O)c4cccc(F)c4)c(C)c3)nc2c1	100% (inactive)
CCOC(=O)c1ccc(NC(=O)c2ccc(-c3cccc(Cl)c3C)o2)cc1	59% (inactive)
Cc1n[nH]c(=S)n1CC(=O)N1c2ccccc2CCc2ccccc21	102% (inactive)
O=C(NC1CCCC1)c1ccc2c(=O)n(Cc3ccccc3)c(SCc3ccccc3)nc2c1	83% (inactive)
O=C(Nc1ccccc1C(F)(F)F)N1CC=C(c2c[nH]c3ccccc23)CC1	127% (inactive)
CCC(=O)C1=C(c2ccc(OC)c(OC)c2)N(C(=O)CC)n2c(nnc2-c2ccc(C)cc2)S1	74% (inactive)
Cc1cn(C)c(CC(=O)NCc2cccc(Cl)c2)c1C(=O)O	-3% (active)
O=C(C1CCN(c2ncnc3c2nc2n3CCCCC2)CC1)N1CCN(c2ccccc2F)CC1	82% (inactive)
O=C(CSc1nc2ccccc2n1CC(=O)Nc1ccc(F)cc1F)Nc1ccc(F)cc1	72% (inactive)
CCc1ccccc1NC(=O)N1CCN(C(=O)c2nsc3ccccc23)CC1	-1% (active)
Cc1ccc(-c2noc(CCC(=O)N(C)c3ccccc3F)n2)cc1	4% (active)
CC1CCN(c2ccc(-c3nc(-c4ccccc4)no3)cc2[N+](=O)[O-])CC1	112% (inactive)
COc1ccc(C2(CNC(=O)C(=O)Nc3ccc(C)c(Cl)c3)CCCC2)cc1OC	83% (inactive)
CCCN(CCC)c1nc(-c2ccccc2F)nc2ccccc12	1% (active)
